# From PMC7862700, “An all-to-all approach to the identification of sequence-specific readers for epigenetic DNA modifications on cytosine”
# Columns and labels:
# Assay in all cases: DAPPL (digital affinity profiling via proximity ligation, sequencing); 10 mM Tris-HCl pH 7.5, 50 mM NaCl, 1 mM DTT, 4% glycerol, room temperature, 30 min; GST-TFs on glutathione beads, 16-mer random dsDNA library, 0.1% formaldehyde crosslink after washing; high values mean tight binding
# Settings in all cases: protein: recombinant; tags: N-terminal GST; dsDNA, one strand shown
# ERF = target: T1, ERF (Homo sapiens, UniProt P50548 1-548)
# T1 sequence: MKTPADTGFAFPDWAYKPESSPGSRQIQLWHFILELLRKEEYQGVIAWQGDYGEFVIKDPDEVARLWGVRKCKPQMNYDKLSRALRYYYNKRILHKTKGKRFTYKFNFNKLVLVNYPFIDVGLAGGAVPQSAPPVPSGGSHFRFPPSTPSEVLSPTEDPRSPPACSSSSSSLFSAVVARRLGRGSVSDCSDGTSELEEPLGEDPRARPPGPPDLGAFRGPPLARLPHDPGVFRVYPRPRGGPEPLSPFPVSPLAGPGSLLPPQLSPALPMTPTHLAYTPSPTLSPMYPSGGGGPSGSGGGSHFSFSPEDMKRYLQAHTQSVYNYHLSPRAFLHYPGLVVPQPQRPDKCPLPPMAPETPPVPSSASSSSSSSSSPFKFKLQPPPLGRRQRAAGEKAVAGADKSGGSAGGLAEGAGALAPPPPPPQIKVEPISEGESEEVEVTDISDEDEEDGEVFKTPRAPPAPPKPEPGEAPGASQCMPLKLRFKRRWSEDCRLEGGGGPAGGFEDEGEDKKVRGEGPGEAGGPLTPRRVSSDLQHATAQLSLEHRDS
# Summary of the method: (§1)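 Pools of DNA-barcoded human transcription factors, expressed in yeast as GST fusions on glutathione beads and combined with a tag-only sample, were incubated with 200 nmole of a 16-mer random double-stranded DNA library. Incubation took 30 min at room temperature in Tris/NaCl/DTT/glycerol buffer and was followed by washing, 0.1% formaldehyde crosslinking, proximity ligation (BsaI/T4 ligase, 1 h, 37 °C), PCR amplification and sequencing on an Illumina NextSeq500. Binding signal is the ratio of a hexamer's read frequency for a factor to its frequency for the tag-only sample.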
# ETV3L = target: T2, ETV3L (Homo sapiens, UniProt Q6ZN32 1-361)
# T2 sequence: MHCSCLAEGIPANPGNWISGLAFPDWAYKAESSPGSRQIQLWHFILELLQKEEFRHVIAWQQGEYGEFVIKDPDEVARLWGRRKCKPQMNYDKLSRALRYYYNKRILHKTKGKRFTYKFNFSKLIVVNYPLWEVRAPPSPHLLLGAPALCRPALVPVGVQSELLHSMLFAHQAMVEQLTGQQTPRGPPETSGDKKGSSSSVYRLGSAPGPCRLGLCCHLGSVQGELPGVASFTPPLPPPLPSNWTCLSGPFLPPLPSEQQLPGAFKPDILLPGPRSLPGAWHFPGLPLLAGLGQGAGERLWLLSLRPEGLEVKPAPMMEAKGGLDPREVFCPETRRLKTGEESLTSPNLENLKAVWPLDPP
# Summary of the method: as §1
# ETS2 = target: T3, ETS2 (Homo sapiens, UniProt P15036 1-469)
# T3 sequence: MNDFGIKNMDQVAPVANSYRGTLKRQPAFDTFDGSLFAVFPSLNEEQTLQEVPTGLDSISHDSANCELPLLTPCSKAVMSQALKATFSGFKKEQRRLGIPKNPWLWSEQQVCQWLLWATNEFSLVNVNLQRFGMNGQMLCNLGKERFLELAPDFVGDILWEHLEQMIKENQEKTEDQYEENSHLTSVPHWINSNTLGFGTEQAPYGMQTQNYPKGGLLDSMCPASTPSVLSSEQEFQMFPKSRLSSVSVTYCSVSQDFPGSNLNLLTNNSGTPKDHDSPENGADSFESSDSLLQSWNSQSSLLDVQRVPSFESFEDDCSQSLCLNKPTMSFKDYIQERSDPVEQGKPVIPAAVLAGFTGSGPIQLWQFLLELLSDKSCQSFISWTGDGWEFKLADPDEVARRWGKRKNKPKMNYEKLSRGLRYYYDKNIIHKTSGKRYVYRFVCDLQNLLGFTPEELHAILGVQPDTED
# Summary of the method: as §1
# SPDEF = target: T4, SPDEF (Homo sapiens, UniProt O95238 1-335)
# T4 sequence: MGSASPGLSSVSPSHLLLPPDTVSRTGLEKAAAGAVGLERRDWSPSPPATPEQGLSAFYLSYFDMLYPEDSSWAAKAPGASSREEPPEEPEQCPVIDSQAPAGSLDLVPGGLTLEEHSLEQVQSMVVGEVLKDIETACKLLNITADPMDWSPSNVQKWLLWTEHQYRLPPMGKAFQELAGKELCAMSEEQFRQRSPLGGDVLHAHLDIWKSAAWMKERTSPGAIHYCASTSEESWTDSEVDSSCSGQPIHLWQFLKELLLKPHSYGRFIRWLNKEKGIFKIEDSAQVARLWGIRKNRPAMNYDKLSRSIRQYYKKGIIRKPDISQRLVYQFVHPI
# Summary of the method: as §1
# ETV7 = target: T5, ETV7 (Homo sapiens, UniProt Q9Y603 1-341)
# T5 sequence: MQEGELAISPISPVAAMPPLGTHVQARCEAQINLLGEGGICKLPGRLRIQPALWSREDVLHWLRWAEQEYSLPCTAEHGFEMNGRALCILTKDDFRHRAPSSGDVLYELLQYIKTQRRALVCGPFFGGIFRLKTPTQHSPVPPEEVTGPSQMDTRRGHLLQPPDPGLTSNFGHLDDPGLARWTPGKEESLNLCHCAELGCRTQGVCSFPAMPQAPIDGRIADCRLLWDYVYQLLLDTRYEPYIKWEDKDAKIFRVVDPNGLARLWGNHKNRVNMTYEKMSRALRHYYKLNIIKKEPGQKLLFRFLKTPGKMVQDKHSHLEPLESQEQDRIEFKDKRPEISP
# Summary of the method: as §1
# ELF5 = target: T6, ELF5 (Homo sapiens, UniProt Q9UKW6-2 1-255)
# T6 sequence: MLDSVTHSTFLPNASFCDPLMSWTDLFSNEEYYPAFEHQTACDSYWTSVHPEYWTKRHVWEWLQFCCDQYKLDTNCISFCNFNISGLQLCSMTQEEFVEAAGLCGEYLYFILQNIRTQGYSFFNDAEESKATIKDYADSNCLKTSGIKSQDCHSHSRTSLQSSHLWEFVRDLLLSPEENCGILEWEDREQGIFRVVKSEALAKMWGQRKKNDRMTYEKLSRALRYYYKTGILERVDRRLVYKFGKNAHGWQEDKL
# Summary of the method: as §1
# ETV3 = target: T7, ETV3 (Homo sapiens, UniProt P41162-2 1-143)
# T7 sequence: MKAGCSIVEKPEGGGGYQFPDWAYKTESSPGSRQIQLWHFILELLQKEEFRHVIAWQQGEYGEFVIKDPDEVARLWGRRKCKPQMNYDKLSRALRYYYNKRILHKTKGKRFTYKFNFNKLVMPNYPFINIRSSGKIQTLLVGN
# Summary of the method: as §1
# ETV6 = ETV6 (Homo sapiens, UniProt P41212 1-452)
# Summary of the method: as §1
# Chain of ETV6 (P41212 whole entry): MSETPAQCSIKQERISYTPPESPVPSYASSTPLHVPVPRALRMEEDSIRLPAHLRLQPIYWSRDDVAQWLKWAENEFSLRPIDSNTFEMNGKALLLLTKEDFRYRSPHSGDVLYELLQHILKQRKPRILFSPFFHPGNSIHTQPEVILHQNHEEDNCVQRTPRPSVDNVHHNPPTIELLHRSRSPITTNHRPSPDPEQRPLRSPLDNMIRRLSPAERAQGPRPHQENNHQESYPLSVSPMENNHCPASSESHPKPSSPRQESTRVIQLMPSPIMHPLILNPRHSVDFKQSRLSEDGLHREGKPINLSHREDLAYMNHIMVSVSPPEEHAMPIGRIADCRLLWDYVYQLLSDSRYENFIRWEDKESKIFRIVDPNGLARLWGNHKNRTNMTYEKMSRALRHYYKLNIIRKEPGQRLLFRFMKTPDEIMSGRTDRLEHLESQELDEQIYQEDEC
Sequence,binding signal (ERF),binding signal (ETV3L),binding signal (ETS2),binding signal (SPDEF),binding signal (ETV7),binding signal (ELF5),binding signal (ETV3),binding signal (ETV6)
GTTCTG,"1.12 fold enrichment (6-mer frequency, TF over GST control)","1.23 fold enrichment (6-mer frequency, TF over GST control)","1.05 fold enrichment (6-mer frequency, TF over GST control)","1 fold enrichment (6-mer frequency, TF over GST control)","1.07 fold enrichment (6-mer frequency, TF over GST control)","1.1 fold enrichment (6-mer frequency, TF over GST control)","1.13 fold enrichment (6-mer frequency, TF over GST control)","1.1 fold enrichment (6-mer frequency, TF over GST control)"
AAGTAC,"1.42 fold enrichment (6-mer frequency, TF over GST control)","1.39 fold enrichment (6-mer frequency, TF over GST control)","1.59 fold enrichment (6-mer frequency, TF over GST control)","1.92 fold enrichment (6-mer frequency, TF over GST control)","1.65 fold enrichment (6-mer frequency, TF over GST control)","1.69 fold enrichment (6-mer frequency, TF over GST control)","1.62 fold enrichment (6-mer frequency, TF over GST control)","1.85 fold enrichment (6-mer frequency, TF over GST control)"
ATCTTG,"1.29 fold enrichment (6-mer frequency, TF over GST control)","1.31 fold enrichment (6-mer frequency, TF over GST control)","1.33 fold enrichment (6-mer frequency, TF over GST control)","1.27 fold enrichment (6-mer frequency, TF over GST control)","1.24 fold enrichment (6-mer frequency, TF over GST control)","1.23 fold enrichment (6-mer frequency, TF over GST control)","1.37 fold enrichment (6-mer frequency, TF over GST control)","1.18 fold enrichment (6-mer frequency, TF over GST control)"
AACTCA,"1.18 fold enrichment (6-mer frequency, TF over GST control)","1.18 fold enrichment (6-mer frequency, TF over GST control)","1.28 fold enrichment (6-mer frequency, TF over GST control)","1.22 fold enrichment (6-mer frequency, TF over GST control)","1.2 fold enrichment (6-mer frequency, TF over GST control)","1.22 fold enrichment (6-mer frequency, TF over GST control)","1.26 fold enrichment (6-mer frequency, TF over GST control)","1.34 fold enrichment (6-mer frequency, TF over GST control)"
AAATCA,"1.23 fold enrichment (6-mer frequency, TF over GST control)","1.27 fold enrichment (6-mer frequency, TF over GST control)","1.22 fold enrichment (6-mer frequency, TF over GST control)","1.12 fold enrichment (6-mer frequency, TF over GST control)","1.16 fold enrichment (6-mer frequency, TF over GST control)","1.22 fold enrichment (6-mer frequency, TF over GST control)","1.17 fold enrichment (6-mer frequency, TF over GST control)","1.21 fold enrichment (6-mer frequency, TF over GST control)"
TTAATT,"1.39 fold enrichment (6-mer frequency, TF over GST control)","1.39 fold enrichment (6-mer frequency, TF over GST control)","1.5 fold enrichment (6-mer frequency, TF over GST control)","1.3 fold enrichment (6-mer frequency, TF over GST control)","1.55 fold enrichment (6-mer frequency, TF over GST control)","1.43 fold enrichment (6-mer frequency, TF over GST control)","1.44 fold enrichment (6-mer frequency, TF over GST control)","1.4 fold enrichment (6-mer frequency, TF over GST control)"
TCTTAA,"1.19 fold enrichment (6-mer frequency, TF over GST control)","1.37 fold enrichment (6-mer frequency, TF over GST control)","1.22 fold enrichment (6-mer frequency, TF over GST control)","1.28 fold enrichment (6-mer frequency, TF over GST control)","1.27 fold enrichment (6-mer frequency, TF over GST control)","1.2 fold enrichment (6-mer frequency, TF over GST control)","1.23 fold enrichment (6-mer frequency, TF over GST control)","1.26 fold enrichment (6-mer frequency, TF over GST control)"
CATCTC,"1.25 fold enrichment (6-mer frequency, TF over GST control)","1.32 fold enrichment (6-mer frequency, TF over GST control)","1.36 fold enrichment (6-mer frequency, TF over GST control)","1.24 fold enrichment (6-mer frequency, TF over GST control)","1.15 fold enrichment (6-mer frequency, TF over GST control)","1.22 fold enrichment (6-mer frequency, TF over GST control)","1.29 fold enrichment (6-mer frequency, TF over GST control)","1.26 fold enrichment (6-mer frequency, TF over GST control)"
TTTCCG,"3.3 fold enrichment (6-mer frequency, TF over GST control)","3.52 fold enrichment (6-mer frequency, TF over GST control)","3.92 fold enrichment (6-mer frequency, TF over GST control)","3.35 fold enrichment (6-mer frequency, TF over GST control)","3.55 fold enrichment (6-mer frequency, TF over GST control)","5.34 fold enrichment (6-mer frequency, TF over GST control)","4.06 fold enrichment (6-mer frequency, TF over GST control)","4.37 fold enrichment (6-mer frequency, TF over GST control)"
TGGATG,"1.46 fold enrichment (6-mer frequency, TF over GST control)","1.53 fold enrichment (6-mer frequency, TF over GST control)","1.4 fold enrichment (6-mer frequency, TF over GST control)","1.53 fold enrichment (6-mer frequency, TF over GST control)","1.68 fold enrichment (6-mer frequency, TF over GST control)","1.45 fold enrichment (6-mer frequency, TF over GST control)","1.57 fold enrichment (6-mer frequency, TF over GST control)","1.44 fold enrichment (6-mer frequency, TF over GST control)"
TACTCT,"1.46 fold enrichment (6-mer frequency, TF over GST control)","1.37 fold enrichment (6-mer frequency, TF over GST control)","1.3 fold enrichment (6-mer frequency, TF over GST control)","1.39 fold enrichment (6-mer frequency, TF over GST control)","1.33 fold enrichment (6-mer frequency, TF over GST control)","1.38 fold enrichment (6-mer frequency, TF over GST control)","1.39 fold enrichment (6-mer frequency, TF over GST control)","1.39 fold enrichment (6-mer frequency, TF over GST control)"
ATGCAT,"1.21 fold enrichment (6-mer frequency, TF over GST control)","1.26 fold enrichment (6-mer frequency, TF over GST control)","1.21 fold enrichment (6-mer frequency, TF over GST control)","1.32 fold enrichment (6-mer frequency, TF over GST control)","1.21 fold enrichment (6-mer frequency, TF over GST control)","1.15 fold enrichment (6-mer frequency, TF over GST control)","1.26 fold enrichment (6-mer frequency, TF over GST control)","1.2 fold enrichment (6-mer frequency, TF over GST control)"
TCCCTA,"1.43 fold enrichment (6-mer frequency, TF over GST control)","1.39 fold enrichment (6-mer frequency, TF over GST control)","1.32 fold enrichment (6-mer frequency, TF over GST control)","1.4 fold enrichment (6-mer frequency, TF over GST control)","1.16 fold enrichment (6-mer frequency, TF over GST control)","1.67 fold enrichment (6-mer frequency, TF over GST control)","1.38 fold enrichment (6-mer frequency, TF over GST control)","1.17 fold enrichment (6-mer frequency, TF over GST control)"
TTATAT,"1.23 fold enrichment (6-mer frequency, TF over GST control)","1.37 fold enrichment (6-mer frequency, TF over GST control)","1.39 fold enrichment (6-mer frequency, TF over GST control)","1.4 fold enrichment (6-mer frequency, TF over GST control)","1.38 fold enrichment (6-mer frequency, TF over GST control)","1.28 fold enrichment (6-mer frequency, TF over GST control)","1.44 fold enrichment (6-mer frequency, TF over GST control)","1.36 fold enrichment (6-mer frequency, TF over GST control)"
ATAACT,"1.24 fold enrichment (6-mer frequency, TF over GST control)","1.22 fold enrichment (6-mer frequency, TF over GST control)","1.27 fold enrichment (6-mer frequency, TF over GST control)","1.18 fold enrichment (6-mer frequency, TF over GST control)","1.24 fold enrichment (6-mer frequency, TF over GST control)","1.29 fold enrichment (6-mer frequency, TF over GST control)","1.34 fold enrichment (6-mer frequency, TF over GST control)","1.27 fold enrichment (6-mer frequency, TF over GST control)"
